# Hits are enriched below; roughly 4.3% of the tested compounds scored in any of these assays.
# GLP-1R inv ag = qHTS of GLP-1 Receptor Inverse Agonists (Inhibition Mode); 410,000 tested, 1.6% active; Potency, µM (titrated, usually from 38.3 µM), for the others: at the highest dose activity change, negative = inhibition, most hits filed as inhibitors; Glucagon-like peptide 1 receptor (Homo sapiens), P43220; HEK293 GLP-1R CRE-luciferase, luminescence, 24 h; GLP-1R form is constitutively active; note: potency is the fitted concentration of half-maximal effect; % is set by controls: 0 for no effect and ±100 for the full control effect; nearly all actives have a fitted effect of over 55% in size
# Target sequence (P43220 whole entry, looked up): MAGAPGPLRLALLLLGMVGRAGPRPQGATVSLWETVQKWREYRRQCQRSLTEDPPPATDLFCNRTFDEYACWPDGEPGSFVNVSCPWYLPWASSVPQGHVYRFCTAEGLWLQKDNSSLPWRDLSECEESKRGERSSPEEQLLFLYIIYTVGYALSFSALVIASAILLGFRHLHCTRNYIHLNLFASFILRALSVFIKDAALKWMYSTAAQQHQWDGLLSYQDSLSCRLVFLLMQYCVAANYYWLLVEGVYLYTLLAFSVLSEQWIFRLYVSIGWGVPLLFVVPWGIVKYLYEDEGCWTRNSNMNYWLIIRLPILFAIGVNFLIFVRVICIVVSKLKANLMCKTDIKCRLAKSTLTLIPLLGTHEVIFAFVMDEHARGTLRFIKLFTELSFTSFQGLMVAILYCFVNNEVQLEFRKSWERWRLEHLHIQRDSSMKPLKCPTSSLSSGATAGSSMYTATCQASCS
#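 Readout was luciferase luminescence, measured 12 min after detection reagent at room temperature. Beforehand, GLP-1R reporter HEK293 cells had sat 12 h, then received compounds for 24 hr at 37 deg C.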
# D3 ag = qHTS of D3 Dopamine Receptor Agonist: qHTS; D3R DiscoveRx beta-arrestin cells, luminescence, 90 min; 410,000 tested, 0.58% active; max activation, %; AID 652048, 2013; D(3) dopamine receptor (Homo sapiens), P35462; in the data active = max activation above about 30%; note: 0% is about no effect
#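 Agonist-mode cell screen: cells plated at 1500/well and incubated overnight at 37 °C, then exposed to library compounds for 90 min at 37 °C. Detection reagent was added for 30–60 min at room temperature, and luminescence was read.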
# GLP1R ag = qHTS of GLP-1 Receptor Agonists | Glucagon-like peptide 1 receptor (Homo sapiens), P43220 | HEK293 GLP-1R CRE-luciferase, luminescence, 4-6 h; cells express a hypersensitive GLP-1R form | Potency, µM (titrated, usually from 45.6 µM), inactives show top-dose activation, hits mostly activators | 380,000 tested, 0.007% active | AID 624172, 2012; note: potency is the fitted concentration of half-maximal effect; % of control where 0% means no effect
# D3 antag = qHTS of D3 Dopamine Receptor Antagonist: qHTS. D(3) dopamine receptor (Homo sapiens), P35462. D3R cells, DiscoveRx beta-arrestin luminescence, antagonist mode; stronger effect = lower value. max response, negative = inhibition, %. 360,000 tested, 2.5% active; in the data active = max response below about -50%; inconclusive = no clear call, values can overlap the other calls; note: % is set by controls: 0 for no effect and ±100 for the full control effect
#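 Cells plated overnight at 1500 cells/well, then exposed to library compounds with dopamine controls for 90 minutes at 37 degrees C. DiscoveRx reagent added for 30–60 minutes at room temperature; luminescence read, quantitative HTS format.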
# Starred values were filed as active, the others as inactive; ? = inconclusive; . = no result shown. Unless noted, calls come from the whole dose curve; as a rule, active = well fitted curve in the direction sought with a large enough effect; inconclusive = small, poorly fitted or top-dose-only effect, or another doubt; inactive = no such curve, though single readings can be large; an effect the other way counts as inactive or inconclusive.
SMILES,GLP-1R inv ag,D3 ag,GLP1R ag,D3 antag
O=C(Cn1ncn2c(cc3sccc32)c1=O)NCCc1ccccc1,8%,0,.,.
Oc1c(Br)cc(Br)cc1/C=N/NC(=S)N[C@H]1CC2C=CC1C2 (stereo not given in full),3.5µM*,-14,0%,-17
CCN(CC)C(=O)C1CCN(C(=O)c2cnn(-c3ccccc3)c2-n2cccc2)CC1,-1%,4,.,.
CC(C)CNC1=C(C(=S)Nc2ccccc2)C(=O)CC(C)(C)C1,4µM*,-8,18%,-9
Cc1ccc(NC(=O)C2C(c3ccccc3)C2(Cl)Cl)c(C)c1 (stereo not given),11µM*,1,-11%,-5
COc1cc(C(=O)Oc2ccccc2/C=N/NC(=O)c2ccc(C)cc2)cc(OC)c1OC,1.6µM*,-14,4%,4
O=C1N=C(N2CCCC2C(=O)O)S/C1=C\c1ccco1 (stereo not given),?,-6,-1%,14
CCOC(=O)CSc1nnc([C@H](Cc2ccccc2)NC(=O)OC(C)(C)C)o1,-18%,-2,5%,?
COc1ccc(CN2CCNC(=O)C2CC(=O)NC2CCCCCC2)c(F)c1 (stereo not given),14%,-25,3%,-69*
CC(C)CCNC(=O)C(=O)Nc1cc2c3c(c1)CC(=O)N3CCC2,60%,39*,9%,12
O=CC(O)C(O)C(O)C(O)CO (stereo not given),.,.,-5%,.
Cc1ccccc1NC(=O)Nc1cc(-c2ccccc2)nn1C,-21%,8,-1%,25
Clc1cc2cccnc2c2ncccc12,4.5µM*,2,-2%,-6
CC(C)NC(=S)N1CCN(Cc2ccc3c(c2)OCO3)CC1,-26%,2,11%,3
CCN1CCCC1CNC(=O)c1cc2c(OC)cccc2[nH]1 (stereo not given),-7%,-5,1%,-17
COc1cccc(Nc2nc(C(N)Cc3ccc(Cl)cc3)cs2)n1 (stereo not given),?,1,-6%,11
O=C(CCc1ccccc1)NC1(Cc2ccccc2)CCN(CCc2cccs2)C1=O (stereo not given),10µM*,-10,19%,-7
COc1cc(OC)nc(-n2ncc(Br)c(Br)c2=O)n1,?,-30,-5%,-86*
Cc1cccc2[nH]c3c(N4CC=C(c5ccc(F)cc5)CC4)ncnc3c12,10µM*,-17,-1%,3
COc1ccc(-c2cn3cccnc3n2)cc1NC(=O)c1c(F)cccc1F,-5%,0,.,.
CCCCN(C=O)c1c(CC)nc2c(OCC(=O)N3CCOCC3)cccn12,4%,-7,-6%,0
CCOC(=O)C1CCN(c2ncnc3c2c(-c2ccccc2)cn3-c2ccc(C)c(Cl)c2)CC1,3%,9,.,.
CC1CCN(S(=O)(=O)c2ccc(NC(=O)CN3CCOCC3)cc2)CC1,8%,0,-10%,5
CCOC(=O)c1c(NC(=O)Cc2ccccc2)sc2c1CC(C)(C)NC2(C)C,?,11,?,-7
CCO[C@H]1OC(C(=O)NC2CC2)=C[C@@H](c2c[nH]c3ccccc23)[C@@H]1CCCO,-3%,2,-1%,27
SMILES,GLP-1R inv ag,D3 ag,GLP1R ag,D3 antag
COC(=O)C(Nc1ccccc1Cl)(c1cc(C)c(O)c(C)c1)C(F)(F)F (stereo not given),4.5µM*,5,-24%,-2
COc1ccc2[nH]c(C(=O)NCCc3ccccc3)cc2c1,5%,-17,11%,0
Nc1ccc(C23CC4CC(CC(O)(C4)C2)C3)cc1,?,0,-34%,-50*
COc1ccc(C(=O)N/N=C/c2ccccc2OC(=O)c2ccccc2)cc1,10µM*,-10,?,-23
COc1ccccc1Nc1c2c(nc3ccc(NC(=O)c4ccc(N(C)C)cc4)cc13)CCCC2,?,-24,.,.
COc1ccc(-c2noc(CSc3nnc(-c4ccncc4)n3-c3cccc(C)c3)n2)cc1OC,18%,10,.,.
CC(NC(=O)C1CCN(c2nc3ccccc3nc2C(F)(F)F)CC1)c1ccccc1 (stereo not given),3%,3,.,.
CCOC(=O)C1CCN(Cc2cc(=O)oc3cc(C)c(Cl)cc23)CC1,22%,36*,10%,11
COc1ccc(Cl)cc1N/C(N)=N/c1nc(C)cc(=O)[nH]1,7%,-9,0%,27
Cc1onc(-c2ccc3c(c2)OCO3)c1-c1ccc2[nH]ccc2c1,8.9µM*,-37,-1%,0
CCOC(=O)c1c(NC(=O)CNC2CCCCC2)sc(C)c1C,4µM*,-19,20%,-3
Cc1ccc(C(C)C)cc1OCC(=O)NNC(=O)Nc1ccccc1,6.3µM*,-1,6%,12
O=C(CSc1oc(-c2ccco2)nc1S(=O)(=O)c1ccc(Cl)cc1)c1ccc(Cl)cc1,?,-7,.,.
CCc1ccccc1NC(=O)Cn1nc(-c2cc(C)ccc2C)c2c(c1=O)CCCC2,1%,3,.,.
COc1ccc(C(=O)N2CCN(C(=O)COc3ccccc3)CC2)cc1OC,2%,7,4%,.
CC(C)c1ccc(NC(=O)C(c2ccccc2)N2CCN(C(=O)c3ccco3)CC2)cc1 (stereo not given),?,-2,-1%,0
C/C(=C(/CCOC(=O)C(C)C)SS/C(CCOC(=O)C(C)C)=C(\C)N(C=O)Cc1cnc(C)nc1N)N(C=O)Cc1cnc(C)nc1N,.,.,0%,.
O=C(OCCN1CCCCC1)c1ccccc1Cl,1%,1,11%,-68*
CC(C)C[C@H]1CNC(=S)N1CC1CCN(CCCC2CCCCC2)CC1,?,-46,-1%,-101*
COc1nc(Nc2ccc(O)cc2)nc(OC(C(F)(F)F)C(F)(F)F)n1,?,5,11%,1
CCc1cccc(C)c1NC(=O)CSc1nc2ccccc2nc1N1CCOCC1,?,-5,.,.
COc1ccccc1C1c2ccc3ccccc3c2Oc2ncn(CCN(C)C)c(=N)c21 (stereo not given),2.8µM*,5,22%,-21
Cc1ccc(NC(=O)c2ccc(-n3cccn3)c([N+](=O)[O-])c2)cc1,0%,-8,1%,-53*
COc1cccc(N2CCN(C(C)C(=O)NC34CC5CC(CC(C5)C3)C4)CC2)c1 (stereo not given),?,-22,19%,-53*
Nc1[nH]c(=O)nc2snnc12,6%,7,-2%,7
COc1ccc(NC(=O)c2ccc3c(c2)NC(=O)CS3)cc1,4%,-5,-5%,5
O=C(CCC(=O)c1cccs1)NNC(=O)c1ccccc1Cl,2%,8,3%,-4
